# Bioassay records from PubChem.
# CHX counter: Cycloheximide Counterscreen for Small Molecule Inhibitors of Shiga Toxin; cell reporter, cycloheximide protein synthesis inhibition counterscreen; max response, %; actives 12% (n = 300,000); in the data active = max response mostly above about 13%, no sharp cut-off; inactive = mostly below about 14%; note: read at 38.3 µM for the half of the compounds with a filed dose; 0% is about no effect
# Shiga toxin inh: A qHTS for Small Molecule Inhibitors of Shiga Toxin; Vero cells, Shiga toxin protein synthesis inhibition reporter; inhibition, % at 38.7 µM; actives 9.2% (n = 290,000); AID 2315, 2010; in the data active = inhibition mostly above about 28%, no sharp cut-off; inactive = mostly below about 43%; note: 0% is about no effect
# Pf growth 48h: Primary qHTS for delayed death inhibitors of the malarial parasite plastid, 48 hour incubation | P. falciparum luciferase growth in erythrocytes, 48 h | Potency, µM (highest dose often 28.7 µM), without a hit: top-dose activity change, negative = inhibition, usual class: inhibitors | actives 5.9% (n = 310,000) | AID 504832, 2011; note: potency is the fitted concentration of half-maximal effect; % is set by controls: 0 for no effect and ±100 for the full control effect
#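 In quantitative HTS format, infected erythrocytes bearing luciferase-reporter parasites were treated for a single generation at 37 C. Luminescence after adding detection reagent served as the growth measure.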
# Pf growth 96h: Primary qHTS for delayed death inhibitors of the malarial parasite plastid, 96 hour incubation | P. falciparum luciferase reporter growth, 96 h | Potency, µM (highest dose often 28.7 µM), inactives show at the highest dose activity change, negative = inhibition, hits mostly inhibitors | actives 6.9% (n = 320,000) | AID 504834, 2011; note: potency is the fitted concentration of half-maximal effect; % is set by controls: 0 for no effect and ±100 for the full control effect
#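 Cell-based qHTS: luciferase-tagged P. falciparum in erythrocytes (2% hematocrit, 0.05% parasitemia final) incubated with compounds for 96 hours, 37 C, 5% CO2; luciferase detection reagent then added and luminescence measured.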
# Starred values were filed as active, the others as inactive; ? = inconclusive; . = not tested or not shown; + = active, no number; [ ] = another dose, or the depositor's remark. A selection: hits, their analogues and other compounds. The true share with any hit is near 21%. Unless noted, calls come from the whole dose curve; as a rule, active = well fitted inhibition curve with a large enough effect; inconclusive = small, poorly fitted or top-dose-only effect, or another doubt; inactive = no such curve, though single readings can be large or run the other way.
SMILES,CHX counter,Shiga toxin inh,Pf growth 48h,Pf growth 96h
O=C(Nc1nnc(S(=O)(=O)N2CCOCC2)s1)c1ccc(Cl)cc1,-2,29,?,-6%
Cc1cccc(C)c1NC(=O)COC(=O)c1c2c(nc3ccccc13)/C(=C\c1ccc3c(c1)OCO3)CCC2,18*,44*,8.3µM*,?
O=C1/C(=C/c2ccc(O)cc2)CCc2ccc([N+](=O)[O-])cc21,-1,29,25%,14%
COC(CN1C(=O)C(=O)/C(=C(/O)c2ccccc2)C1c1ccccn1)OC (stereo unspecified),10,10,1%,?
S=C(NCc1cccnc1)Nc1cc(Cl)cc(Cl)c1,7,-5,2.9µM*,?
Cc1ccccc1C(=O)NCCCCc1ccccc1,9,27,2%,-11%
FC(F)(F)c1cc(-c2ccco2)nc(NCCc2ccccc2)n1,20*,78,28%,-4%
CCNC(=O)CC1C(=O)N(c2cccc(C)c2)C(=O)N1CCC(C)C (stereo unspecified),0,-6,24%,29%
CC(=NCCCn1ccnc1)c1c(O)n(C)c(=O)n(C)c1=O,1,1,27%,10µM*
COc1ccccc1N1CCN(C(=O)c2sc3ncnc(N4CCN(c5ccccn5)CC4)c3c2C)CC1,-2,-1,12µM*,2%
Clc1ccc(/C=C\c2nccc3c2[nH]c2ccccc23)cc1,15,26,4.7µM*,20%
CCOC(=O)N1CCN(Cc2nc3cc(NC(=O)CC(C)C)ccc3n2CC)CC1,4,-2,?,48%
O=c1cc(-c2ccccc2)[nH]c2ccccc12,-3,7,1.5µM*,2%
COc1ccc(OC)c(CN2CCN(C(=O)COc3cccc(C)c3)CC2)c1,2,8,-11%,-27%
CCc1noc(C)c1C(=O)Nc1nc(-c2ccc(OC)cc2OC)cs1,.,.,2.3µM*,2.3µM*
C/C(=N\NC(=O)c1nn(C)c(C)c1Br)c1cccc(NC(=O)c2ccc(F)cc2)c1,72*,+,53%,?
Cc1ccc([N+](=O)[O-])c(OCCCN2C(=O)NC(C)(C)C2=O)c1,19*,57,11%,-5%
CCN(C(=O)COC(=O)c1ccc(C=O)cc1)c1c(N)n(Cc2ccccc2)c(=O)[nH]c1=O,.,.,-5%,?
O=C(Nc1ccc(S(=O)(=O)Nc2nccs2)cc1)c1ccccc1OC(F)F,.,.,-12%,23%
CC(=O)N(c1ccc(Cl)cc1)c1cn(C(C)=O)c2ccccc12,-7,5,-2%,-22%[5.75 µM]
COc1ccc(CN2CCNC(=O)C2CC(=O)N2CCCO2)c(OC)c1 (stereo unspecified),7,-19,16%,?
Cc1ccc(N(C(=O)Cc2cccs2)C(C(=O)NC2CCCCC2)c2ccccn2)cc1C (stereo unspecified),16,32*,0%,4.1µM*
CCCN1Cc2cccc(C(=O)NC(CC(=O)OCC)c3ccc(C)cc3)c2C1=O (stereo unspecified),7,-18,?,0%
CCCCCOc1ccc(NC(=O)CSc2cccc3cccnc23)cc1,17,5,10µM*,5.2µM*
NC(=O)N=Nc1c(O)n(Cc2ccccc2)c2ccc(Br)cc12,6,-9,5%,?
SMILES,CHX counter,Shiga toxin inh,Pf growth 48h,Pf growth 96h
Cc1cc(C)n(-c2cc(C(C)(C)C)nc3c(-c4ccccc4)cnn23)n1,54*,90*,94%,-23%
O=C1c2ccccc2C(=O)N1CSc1nnc(Nc2ccccc2)s1,-4,18,22%,28%[5.75 µM]
Cc1cc(N2CCOCC2)nc2ccc(NC(=S)NC(C)C)cc12,1,-4,1%[0.00184 µM],24%
CCOC(=O)C1(Cc2ccccc2C(F)(F)F)CCN(C2CCN(C(C)C)CC2)CC1,-4,-9,6%,15µM*
Cc1ccc(C)c(N(Cc2cc3ccc(C)cc3[nH]c2=O)C(=O)c2ccco2)c1,-2,-2,?,7.4µM*
CC(C)Cc1nnc(NC(=O)C2CCN(C(=O)c3ccc(F)cc3)CC2)s1,.,.,?,-23%
OCC[C@H]1C[C@H](O)[C@@H](O)[C@@]2(CCCc3ccccc3O2)O1,.,.,17%,46%
O=C1Nc2ccccc2C1C(C[N+](=O)[O-])c1ccccc1 (stereo unspecified),-3,-9,14%,10%
COc1ccc(S(=O)(=O)N2CC(O)CC2C(=O)Nc2cccnc2)cc1 (stereo unspecified),-1,-1,12%,2%
COc1ccccc1N(CC(=O)Nc1cc(C)on1)S(=O)(=O)c1cccc(C(F)(F)F)c1,.,.,13µM*,?
